Compounds without any hit were thinned out: in the full panel of roughly 83,000, 20% have a hit.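 Interpretation: 100, growth as untreated; towards 0, rising growth inhibition; 0, no net growth; 0 to -100, cell death. Compounds scoring below 10 were considered active.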 Values without a mark were called inactive. Calls of active or inactive are those of the source.
How the values were obtained:
Assay in all cases: NCI-60 one-dose screen, 48 h (100 = growth as untreated, 0 = no growth, -100 = all killed)
Conditions in all cases: 10 µM unless noted
SK-MEL-2 melanoma = tested on: SK-MEL-2 melanoma
EKVX NSCLC = tested on: EKVX NSCLC
SN12C renal = tested on: SN12C renal
UO-31 renal = tested on: UO-31 renal
TK-10 renal = tested on: TK-10 renal
ACHN renal = tested on: ACHN renal
CAKI-1 renal = tested on: CAKI-1 renal
A498 renal = tested on: A498 renal
CCRF-CEM leukemia = tested on: CCRF-CEM leukemia
MOLT-4 leukemia = tested on: MOLT-4 leukemia
SR leukemia = tested on: SR leukemia
RPMI-8226 leukemia = tested on: RPMI-8226 leukemia
OVCAR-8 ovarian = tested on: OVCAR-8 ovarian
OVCAR-5 ovarian = tested on: OVCAR-5 ovarian
OVCAR-4 ovarian = tested on: OVCAR-4 ovarian
IGROV1 ovarian = tested on: IGROV1 ovarian
HS 578T breast = tested on: HS 578T breast
SK-OV-3 ovarian = tested on: SK-OV-3 ovarian
OVCAR-3 ovarian = tested on: OVCAR-3 ovarian
NCI/ADR-RES ovarian = tested on: NCI/ADR-RES ovarian

SMILES	growth (SK-MEL-2 melanoma)	growth (EKVX NSCLC)	growth (SN12C renal)	growth (UO-31 renal)	growth (TK-10 renal)	growth (ACHN renal)	growth (CAKI-1 renal)	growth (A498 renal)	growth (CCRF-CEM leukemia)	growth (MOLT-4 leukemia)	growth (SR leukemia)	growth (RPMI-8226 leukemia)	growth (OVCAR-8 ovarian)	growth (OVCAR-5 ovarian)	growth (OVCAR-4 ovarian)	growth (IGROV1 ovarian)	growth (HS 578T breast)	growth (SK-OV-3 ovarian)	growth (OVCAR-3 ovarian)	growth (NCI/ADR-RES ovarian)
OC1(c2ccc(Cl)c(C(F)(F)F)c2)CCN(CCCC(c2ccc(F)cc2)c2ccc(F)cc2)CC1	-77.2% (active)	-9.88% (active)	-91.3% (active)	-65.7% (active)	-50.7% (active)	-86.8% (active)	-68.7% (active)	-92.5% (active)	-39% (active)	-25.8% (active)	-44.2% (active)	-22% (active)	-71.7% (active)	-46.9% (active)	-10.8% (active)	-57.2% (active)	-47% (active)			
c1ccc(-c2nnc(Nc3ccc4c(c3)OCCO4)o2)c(NCc2ccncc2)c1	4.04% (active)	35.4%	27.5%	30.2%	50.9%	23.4%	21.1%	10%	20.4%	21.1%	10.9%		20.2%	32.2%	35.5%	28.5%	64.4%	-2.96% (active)	-36.9% (active)	4.75% (active)
COc1ccc(-c2cnc(N)nc2-c2ccc(OC)cc2O)cc1	112%	96.8%	98.5%	70.2%	99.1%	87.9%	86.5%	99.8%	82.4%	77.2%	66.9%		89.5%		86.5%	83.8%	157%	103%	108%	85.7%
COc1ccc(Cn2nc(-c3ccccc3)c3c2CCc2cnoc2-3)cc1	111%	65.9%	76.8%	70%	105%	81.4%	66.3%	58.7%	67.8%	52.7%	36%		80.8%	102%	72.1%	86%	90.7%	83.1%	87.4%	66.7%
O=C(O)C(/C=C/c1ccco1)=N\Nc1nc(-c2ccc(Cl)cc2)cs1	11.5%	67.1%	86.8%	38.8%	77.6%	69%	63.9%	65.2%	24%	40.9%	41.5%		36.6%	98.9%	43.1%	-10% (active)	77.3%	70.9%	-4.27% (active)	12.5%
O=C1Nc2ccccc2/C1=C\c1cccc(/C=C2/C(=O)Nc3ccccc32)n1	-34% (active)	-37.9% (active)	8.35% (active)	-82.5% (active)	-59.3% (active)	-100% (active)	-80.7% (active)	-77.7% (active)	-51.9% (active)	-30% (active)		-48.7% (active)	-6.07% (active)	-69.5% (active)	11.6%	-66.8% (active)	-39.2% (active)	-88.6% (active)	-89.6% (active)	16.1%
O=S(=O)(c1cccc(NC2=Nc3cccc4cccc2c34)c1)N1CCCC1	75.2%	62%	72.2%	67.5%	90.5%	66.9%	78%	75.1%	41.7%	57%		48.8%	83.7%	100%	46.9%	80%	76.8%	84.1%	84.3%	66%
CCCOc1nc(SCCC)nc2c1cnn2-c1ccccc1	86.8%	97.3%	98.7%	91.9%	149%	111%	105%	134%	92.9%	141%		152%	99.2%	89.2%	99.6%		126%	106%	94.8%	
CCN1C(=O)N(CC)C2C1NN=c1s/c(=C3\C(=O)Nc4ccccc43)c(=O)n12 (centres undefined)	37.6%	65.3%	34%	42.9%	60.5%	43%	35.5%	-26.6% (active)		46.1%	18.4%	36.9%	31.6%	50.6%	51.1%	35.2%	13.2%	18.4%	-12.8% (active)	42%
CCCCCCCCN1C(=O)/C(=c2\sc3n(c2=O)C2C(NN=3)N(CC)C(=O)N2CC)c2ccccc21 (centres undefined)	86.8%	73.9%	86.1%	66.8%	110%	73.8%	49.3%	86.9%		101%	77.5%	105%	85.7%	81.6%	94.2%	86.5%	40.4%	90.6%	98.6%	82.2%
Cn1c2c(Cl)c(Cl)ccc2c2cc(N)[nH]c(=O)c21	116%	59.9%	92%	54.4%	120%	82.6%	-23.4% (active)	56.5%	81.3%			94.9%	73.7%	66.2%	87.2%	54.7%	51.5%	92.2%	86.2%	74.6%
Clc1nc(Cl)c2ncn(CC3(Cn4cnc5c(Cl)nc(Cl)nc54)COC3)c2n1	-76% (active)	-71.6% (active)	-86.6% (active)	-97.7% (active)	-93.2% (active)	-98.7% (active)	-87.8% (active)	-88.6% (active)		-66.8% (active)	-76.1% (active)	-63.5% (active)	-83.7% (active)	-86% (active)	-87.9% (active)	-93.3% (active)	-43.8% (active)	-99.8% (active)	-93.3% (active)	-57.4% (active)
CCNC(=O)c1[nH]cc(-c2ccc(OC)cc2)c1-c1cc(OC)cc(OC)c1	98.6%	89.8%	85.4%	77.4%	115%	67.3%	59.9%	91.1%		94.5%	92.6%	87.7%	93.4%	99.6%	81.4%	80.3%	87.1%	145%	83.5%	
COc1cc(-c2cc(=O)oc3cc(O)ccc23)c(OC)c2c1OCO2	96.6%	90.6%	84%	72.2%	108%	91.2%	76.9%	94.6%		100%	84.2%	60.2%	91.6%	91.6%	68.9%	91.5%	81.9%	125%	92.7%	92.6%
CCN(CCNc1cc(OC)cc2cccnc12)CCc1ccccc1	101%	91.2%	91.3%	70.8%	101%	84.1%	84.7%	92.2%	73.7%			81.6%	85.2%	93.9%	19.1%	94.6%	85.6%	74.6%	79%	81.1%
O=C(Nc1ccc(Cl)cc1)Nc1ccc(Cl)c(Cl)c1	13.3%	18.8%	6.47% (active)	9.73% (active)	12.5%	-9.93% (active)	-1.31% (active)	11.4%	6.06% (active)	6.56% (active)		-27.6% (active)	21.2%	23.9%	21.8%	21.5%	33%	20.2%		-18.8% (active)
COc1cccc2cc(-c3cc4ccccc4[nH]3)/c(=N/C(=S)Nc3ccc(C)cc3)oc12	85%	60.9%	77.6%	85.3%	94.3%	27.9%	19.2%	63%		101%	123%	114%	54%	89.4%	34.6%	58.2%	14.1%	64.7%	81.2%	50.8%

From PubChem BioAssay (NCI)
